Potency data for 103 molecules are collected here from PubChem BioAssay AID2289 (National Center for Advancing Translational Sciences (NCATS), 2010).

Out of some 340,000 compounds screened, about 3,300 (0.97%) were called active. Not shown: some 9% with an inconclusive outcome. The call rests on the fitted dose curve; in most records, active means well fitted inhibition curve with a large enough effect; inconclusive means small, poorly fitted or top-dose-only effect, or effect the other way; inactive means flat fitted curve, though single readings scatter. This is one part of the list.
Potency means the concentration at half of the fitted maximal effect.

The assay can be described thus: qHTS Assay for Modulators of miRNAs and/or Inhibitors of miR-21. Further: nearly all actives have a fitted effect of over 55% in size. The conditions noted are these: HeLa miR-21-FLuc reporter, luciferase luminescence, 48 h; actives lower the signal. A digest of the protocol:
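Compounds were titrated across several concentrations (up to approximately 40 uM) and incubated 48 hours with HeLa miR-21-FLuc reporter cells (miR-21 target sequence downstream of FLuc, endogenous miR-21). Readout was firefly luciferase luminescence after lytic detection reagent.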
Background: Quantitative high-throughput screening tests each substance at several concentrations.
Consider `CC(C)(C)C(=O)Nc1ccc(C(=O)OC2CCCCC2)cc1`, for which the Potency is 0.927 µM (active). Consider `CN(C)/C=N/c1sc2c(c1C#N)CCCCC2`, for which the Potency is 5.21 µM (active). With `O=C(OCc1ccccc1F)c1ccc2c(c1)OCCO2`, the Potency was 18.5 µM (active). The same measure for `Cc1ccoc1C(=O)Nc1cccc(Oc2ccccc2)c1`: 3.29 µM (active).

In the case of `O=C(Nc1ncccc1Cl)C1COc2ccccc2O1` (stereo not drawn), the Potency was 4.65 µM (active). In the case of `Cc1ccc2nc(-c3ccc(NC(=O)CN(C)S(=O)(=O)c4ccccc4)cc3)sc2c1`, the Potency is 0.369 µM (active). The same measure for `NNCCc1ccccc1`: 14.7 µM (active); for `Cc1ccc(COc2ccc3c(c2)OCO3)cc1`: 3.69 µM (active); for `CC(C)C(=O)NC(=S)Nc1sc2c(c1C(N)=O)CCCC2`: 6.56 µM (active). The same measure for `CCCc1nnc(NC(=O)Nc2ccccc2OC)s1`: 16.5 µM (active); for `Cc1ccccc1Cn1nnc(-c2ccc3c(c2)OCO3)n1`: 16.5 µM (active); for `Cc1cccnc1Nc1nc(-c2ccc(O)c(O)c2)cs1`: 4.65 µM (active). The same measure for `O=C(Nc1cc2c(cc1Br)OCCCO2)c1ccccc1`: 2.33 µM (active); for `C=CCSc1cc(C)nc2c(-c3ccccc3)cnn12`: 2.07 µM (active).

Take `Cc1cccc2nc(CSc3ccc(Cl)cc3)cn12`: the Potency is 4.14 µM (active). On to `c1ccc(CCn2nnc3ccccc32)cc1`, for which the Potency is 14.7 µM (active). The same measure for `COc1ccc(C(=O)N[C@H](C(=O)Nc2nc3c(s2)CCCC3)C(C)C)cc1`: 2.93 µM (active). Next, `N/C(=N\OC(=O)COc1ccc(Cl)cc1Br)c1ccncc1`: 1.65 µM (active); `Clc1ccc(-c2cn3nc4c(nc3n2)CCCC4)cc1`: 0.117 µM (active); `C/C(CC(=O)NCc1ccccc1Cl)=N/NC(=O)c1ccccn1`: 8.26 µM (active). As for `Cc1ccc(C(=O)Cn2nnc3ccccc32)cc1C`, the Potency was 1.31 µM (active).

Take `Clc1ccc2c(c1)[C@H]1OCC[C@H]1[C@@H](c1ccco1)N2`: the Potency is 5.85 µM (active). As to `O=S(=O)(Cc1cc(-c2ccccc2)no1)c1ccccc1`, the Potency was 14.7 µM (active). The same measure for `CSc1ccccc1NC(=O)c1cccc(S(=O)(=O)N2CCN(C)CC2)c1`: 14.7 µM (active); for `O=C(c1ccc(COCC(F)(F)F)cc1)N1CCN(c2ccccn2)CC1`: 14.7 µM (active); for `O=c1/c(=C\c2ccc(F)cc2)sc2n1CCCN=2`: 1.85 µM (active). Next, `CCS(=O)(=O)N1Cc2ccccc2CC1C(=O)Nc1nccs1` (stereo not drawn): 14.7 µM (active); `COc1ccc2c(c1)CCC/C2=N\NC(=O)c1ccoc1C`: 2.93 µM (active); `CC(C)c1ccc(/C=N/Nc2ccc(C(=O)O)cc2)cc1`: 0.0465 µM (active).

With `COc1ccc(/C=C/c2ccncc2)cc1OC`, the Potency is 16.5 µM (active). Next, `CCSc1cc(C)nc2c(-c3ccccc3)cnn12`: 0.656 µM (active); `CCc1ccc(-n2nnc(-c3nc(-c4cccs4)no3)c2N)cc1`: 1.17 µM (active).

With `CCOC(=O)c1c(C)[nH]c(N=Nc2ccc(OC)cc2)c1C`, the Potency was 2.93 µM (active). Take `COc1cc(C)ccc1OCCCOc1ccccc1Cl`: the Potency was 6.56 µM (active). The same measure for `COC(=O)c1cc2c(s1)-c1ccc(OC)cc1CC2`: 6.56 µM (active); for `CCOC(=O)c1csc(-c2sccc2Br)n1`: 0.521 µM (active); for `Cc1cccc(Nc2n[nH]c(C)c2[N+](=O)[O-])c1`: 0.736 µM (active). As for `Cn1c(COc2ccc(F)cc2)nc2ccccc21`, the Potency is 2.93 µM (active).

For the molecule `O=C(Nc1ccc2oc(-c3cccnc3)nc2c1)c1ccco1`, the Potency is 11.7 µM (active). Next, `CN(c1ccccc1)c1ccc(/C=N/N2CCOCC2)cc1`: 1.47 µM (active); `Cc1ccc(OCC(=O)O/N=C(\N)c2ccncc2)c(C)c1`: 4.14 µM (active); `O=C(Nc1cccc2ccccc12)c1ccccc1`: 6.56 µM (active). The same measure for `COc1ccc(/C=C/C=C2\NC(=S)NC2=O)cc1`: 14.7 µM (active). On to `C/C(=N/NC(=O)c1ccoc1C)C12CC3CC(CC(C3)C1)C2`, for which the Potency was 8.26 µM (active). As to `COc1ccc2ccccc2c1/C=N/Nc1cccc(C(=O)O)c1`, the Potency is 6.56 µM (active). The same measure for `N#Cc1ccc(/C=C(\C(=O)C(=O)O)c2ccc3ccccc3n2)cc1`: 1.04 µM (active). The same measure for `O=c1oc2ccccc2cc1-c1ccc(O)cc1`: 4.65 µM (active); for `CC(=O)Nc1ccccc1C(=O)C(=O)Nc1ccc(C)c(C)c1`: 5.21 µM (active). The same measure for `Cc1ccc(-n2ncc3c(NC4CCCCC4)ncnc32)cc1`: 0.521 µM (active). `COCCC1CCCCN1C(=O)c1ccc2nc(Cc3ccccc3F)oc2c1` (stereo not drawn): the Potency is 4.14 µM (active). As for `O=c1oc2cc(O)ccc2cc1-c1ccccc1`, the Potency is 13.1 µM (active). For the molecule `Clc1ccccc1CSc1ncn(-c2ccccc2)n1`, the Potency was 5.85 µM (active). Next, `Cc1ccc(C(=O)Nc2cc3c(cc2Cl)OCCCO3)cc1`: 1.31 µM (active); `COc1ccc(-c2c(C)nc3c(-c4ccsc4)cnn3c2N)cc1`: 0.414 µM (active); `Cc1ccccc1OCC(=O)Nc1ccc2c(c1)OCCO2`: 6.56 µM (active).

Turning to `O=C(/C=C/c1ccc(F)cc1)NCCC1=CCCCC1`, the Potency was 7.36 µM (active).

On to `Cc1ncc(CO)c(/C=N/N=C/c2ccccc2O)c1O`, for which the Potency is 13.1 µM (active).

`O=C(Nc1nc2c(F)cc(F)cc2s1)c1ccc2c(c1)OCCO2`: the Potency is 0.0826 µM (active). Next, `O=C(CSc1ccccc1)N1CCc2ccccc21`: 3.29 µM (active); `O=C(O)c1cccc(N/N=C/c2cccc3ccccc23)c1`: 0.0826 µM (active). Next, `COc1ccc(-c2nc(C#N)c(NCc3ccco3)o2)cc1`: 9.27 µM (active); `Cc1cc(C)c2c(N)c(C(=O)N/N=C/c3cccs3)sc2n1`: 1.47 µM (active). Next, `CC(=O)c1sc(N/N=C\c2ccc(C)cc2)nc1C`: 3.29 µM (active); `Cc1ccccc1OCc1nc2ccccc2n1C`: 1.04 µM (active).

For the molecule `Cc1cccc2nc(COc3ccc4ccccc4c3Br)cn12`, the Potency is 2.07 µM (active). The same measure for `COc1ccccc1NC(=O)c1ccc2c(c1)OCO2`: 3.29 µM (active); for `O=C(O)C1CC=CCC1C(=O)NCCc1csc(-c2ccccc2)n1` (stereo not drawn): 18.5 µM (active).

Regarding `O=C1c2ccccc2S(=O)(=O)N1CC1CC(c2ccccc2Cl)=NO1` (stereo not drawn), the Potency was 4.14 µM (active). Regarding `O=C1c2ccccc2S(=O)(=O)N1CC1CC(c2ccc(Cl)cc2)=NO1` (stereo not drawn), the Potency was 2.93 µM (active).

Take `O=C(COC(=O)Cn1cnc2ccccc21)Nc1ccc2c(c1)C(=O)c1ccccc1C2=O`: the Potency is 2.07 µM (active).

As to `COc1ccc(Nc2ncnc3c2c(C)c(C)n3CCO)cc1`, the Potency was 0.736 µM (active).

Consider `Cc1c(C)n(CCO)c2ncnc(Nc3ccc(F)cc3)c12`, for which the Potency was 14.7 µM (active). Take `COc1ccccc1Nc1ncnc2c1c(C)c(C)n2CCO`: the Potency is 14.7 µM (active). Turning to `CCCOc1ccc(/C=N/Nc2ccccc2[N+](=O)[O-])c(O)c1`, the Potency was 0.0656 µM (active). The same measure for `O=[N+]([O-])c1ccccc1N/N=C/c1cccc(O)c1O`: 2.61 µM (active); for `O=[N+]([O-])c1ccccc1N/N=C\c1ccccc1Cl`: 0.656 µM (active). As to `O=[N+]([O-])c1ccc(N/N=C/c2cccc(O)c2O)cc1`, the Potency is 6.56 µM (active). The same measure for `COc1ccccc1/C=N\Nc1ccccc1[N+](=O)[O-]`: 1.04 µM (active); for `O=[N+]([O-])c1ccccc1NC(=S)N/N=C/c1ccc(O)c(O)c1`: 1.85 µM (active). Next, `O=C(CCS(=O)(=O)c1ccccc1)NC12CC3CC(CC(C3)C1)C2`: 2.07 µM (active); `O=C(CCCc1ccccc1)NC12CC3CC(CC(C3)C1)C2`: 1.65 µM (active); `Cc1ccc2nc(-c3ccc(N4C(=NC(=O)CCC(=O)O)SC5CS(=O)(=O)CC54)cc3)sc2c1` (stereo not drawn): 3.29 µM (active). Next, `CCCC(=O)N=C1SC2CS(=O)(=O)CC2N1c1ccc(-c2nc3ccc(C)cc3s2)cc1` (stereo not drawn): 2.93 µM (active); `NNc1nc(-c2ccccc2Cl)nc2sc3c(c12)CCCC3`: 5.21 µM (active). For `Nc1nc(-c2cccnc2)nc2sc3c(c12)CCCC3`, the Potency is 4.65 µM (active). Regarding `NNc1nc(-c2ccccc2)nc2sc3c(c12)CCCC3`, the Potency was 0.464 µM (active). Next, `CC1CCN(C(=O)c2ccc(NC(=O)c3nsc4ccccc34)cc2)CC1`: 1.85 µM (active); `CCOC(=O)C1CCCN(C(=O)c2ccc(NC(=O)c3nsc4ccccc34)cc2)C1` (stereo not drawn): 3.69 µM (active); `CC1CCN(C(=O)c2cccc(NC(=O)c3nsc4ccccc34)c2)CC1`: 7.36 µM (active). Next, `COc1ccc2nc(Nc3nc4cc5c(cc4s3)OCCO5)sc2c1`: 13.1 µM (active); `COc1ccc2nc(Nc3ccc4c(c3)OCO4)sc2c1`: 4.65 µM (active); `COc1ccc(Nc2nc(C)c(-c3ccccc3)s2)cc1`: 6.56 µM (active). Next, `COC(=O)CCc1sc(Nc2ccccc2)nc1-c1ccc(OC)cc1`: 16.5 µM (active); `COc1ccc(Nc2nc3ccc(OC)cc3s2)cc1`: 3.69 µM (active).

As to `O=c1c2c(nc3cc(-c4ccc(F)cc4)[nH]n13)CCC2`, the Potency was 1.04 µM (active). The same measure for `COC(=O)C1C(=O)C=C(Nc2ccc(F)cc2)CC1c1ccc(OC)cc1` (stereo not drawn): 10.4 µM (active); for `Cc1ccc2c(Cl)c(C(=O)NCCc3ccccc3)sc2c1`: 6.56 µM (active). Next, `Cc1cc(OCC(=O)N(C)C2CCCCC2)ccc1Cl`: 1.65 µM (active). Next, `Cc1cn(CCC(=O)Nc2ccccc2N2CCOCC2)c2ccccc12`: 9.27 µM (active). On to `CCCS/C(N)=N/N=C/c1cc(C)ccc1O`, for which the Potency was 1.47 µM (active). The same measure for `CCOc1ccc(CNC(=O)c2cc3ccccn3n2)cc1`: 7.36 µM (active); for `CC(C)Oc1ccc(CNC(=O)c2cc3ccccn3n2)cc1`: 6.56 µM (active). On to `COc1cc(Cl)c(NC(=O)c2cc3ccccn3n2)c(OC)c1`, for which the Potency is 6.56 µM (active).
